# The supplement of paper PMC10849652
# Of roughly 8,800 targets only a part is listed; those with a hit were picked by preference. About 0.5% of all pairs of compound and target were hits. A number with no mark means an inactive call.
# Assays:
# Assay in all cases: log2 fold change, soluble protein after heating vs DMSO (PISA); higher = thermal stabilisation; K562 lysate, 10 uM; active = over 0.2 and 3.5 SD of the protein, either way, in both replicates (recomputed)
# lapatinib = compound: CS(=O)(=O)CCNCc1ccc(-c2ccc3ncnc(Nc4ccc(OCc5cccc(F)c5)c(Cl)c4)c3c2)o1 [lapatinib]
# In short: (§1)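 Thermal stability, expressed as log-two fold change relative to solvent controls, is given from duplicates. Crude K562 extract in PBS pH 7.4 with 1 mM MgCl2, at 1 mg/mL protein, was treated with 10 μM compound for 30 min and heated in aliquots for 3 min across 48°C-58°C. After pooling, adjustment to 0.5% NP-40 at 4°C and centrifugation at 21,000xg for 90 min, supernatant protein was measured by TMTpro 16plex LC-MS/MS with channel sums equalised.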
# pictilisib = compound: CS(=O)(=O)N1CCN(Cc2cc3nc(-c4cccc5[nH]ncc45)nc(N4CCOCC4)c3s2)CC1 [pictilisib]
# In short: as §1
# crizotinib = compound: C[C@@H](Oc1cc(-c2cnn(C3CCNCC3)c2)cnc1N)c1c(Cl)ccc(F)c1Cl [crizotinib]
# In short: as §1
# [1] = compound: C[C@H](C1=CC=C(C=C1)C(=O)NC2=C3C=CNC3=NC=C2)N
# In short: as §1
# duvelisib = compound: C[C@H](Nc1ncnc2nc[nH]c12)c1cc2cccc(Cl)c2c(=O)n1-c1ccccc1 [duvelisib]
# In short: as §1
# gandotinib = compound: Cc1cc(Nc2cc(CN3CCOCC3)c3nc(C)c(Cc4ccc(Cl)cc4F)n3n2)n[nH]1 [gandotinib]
# In short: as §1
# tozasertib = compound: Cc1cc(Nc2cc(N3CCN(C)CC3)nc(Sc3ccc(NC(=O)C4CC4)cc3)n2)n[nH]1 [tozasertib]
# In short: as §1
# doramapimod = compound: Cc1ccc(-n2nc(C(C)(C)C)cc2NC(=O)Nc2ccc(OCCN3CCOCC3)c3ccccc23)cc1 [doramapimod]
# In short: as §1
# bafetinib = compound: Cc1ccc(NC(=O)c2ccc(CN3CC[C@H](N(C)C)C3)c(C(F)(F)F)c2)cc1Nc1nccc(-c2cncnc2)n1 [bafetinib]
# In short: as §1
# [2] = compound: Cc1cccc(CC(=O)N2CCc3c2ccc(-c2cn(C)c4ncnc(N)c24)c3F)n1
# In short: as §1
# Sequence of UniProt P49137 (P49137 whole entry, looked up): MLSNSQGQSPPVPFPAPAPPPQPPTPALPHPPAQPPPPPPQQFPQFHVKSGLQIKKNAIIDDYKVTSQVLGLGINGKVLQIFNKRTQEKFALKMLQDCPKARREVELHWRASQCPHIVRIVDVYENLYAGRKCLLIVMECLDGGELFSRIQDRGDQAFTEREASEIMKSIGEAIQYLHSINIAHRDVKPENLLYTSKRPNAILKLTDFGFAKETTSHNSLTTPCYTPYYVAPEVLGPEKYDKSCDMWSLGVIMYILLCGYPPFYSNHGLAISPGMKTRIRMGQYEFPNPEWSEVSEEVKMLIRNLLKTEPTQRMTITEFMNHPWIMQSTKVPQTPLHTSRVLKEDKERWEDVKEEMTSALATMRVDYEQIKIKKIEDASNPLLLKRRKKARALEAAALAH
# Sequence of UniProt P14174 (P14174 whole entry, looked up): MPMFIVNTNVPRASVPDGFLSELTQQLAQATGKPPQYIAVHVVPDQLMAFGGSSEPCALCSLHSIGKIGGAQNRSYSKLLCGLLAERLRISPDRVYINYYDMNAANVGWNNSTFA
# Sequence of UniProt Q6ZRQ5 (Q6ZRQ5 whole entry, looked up): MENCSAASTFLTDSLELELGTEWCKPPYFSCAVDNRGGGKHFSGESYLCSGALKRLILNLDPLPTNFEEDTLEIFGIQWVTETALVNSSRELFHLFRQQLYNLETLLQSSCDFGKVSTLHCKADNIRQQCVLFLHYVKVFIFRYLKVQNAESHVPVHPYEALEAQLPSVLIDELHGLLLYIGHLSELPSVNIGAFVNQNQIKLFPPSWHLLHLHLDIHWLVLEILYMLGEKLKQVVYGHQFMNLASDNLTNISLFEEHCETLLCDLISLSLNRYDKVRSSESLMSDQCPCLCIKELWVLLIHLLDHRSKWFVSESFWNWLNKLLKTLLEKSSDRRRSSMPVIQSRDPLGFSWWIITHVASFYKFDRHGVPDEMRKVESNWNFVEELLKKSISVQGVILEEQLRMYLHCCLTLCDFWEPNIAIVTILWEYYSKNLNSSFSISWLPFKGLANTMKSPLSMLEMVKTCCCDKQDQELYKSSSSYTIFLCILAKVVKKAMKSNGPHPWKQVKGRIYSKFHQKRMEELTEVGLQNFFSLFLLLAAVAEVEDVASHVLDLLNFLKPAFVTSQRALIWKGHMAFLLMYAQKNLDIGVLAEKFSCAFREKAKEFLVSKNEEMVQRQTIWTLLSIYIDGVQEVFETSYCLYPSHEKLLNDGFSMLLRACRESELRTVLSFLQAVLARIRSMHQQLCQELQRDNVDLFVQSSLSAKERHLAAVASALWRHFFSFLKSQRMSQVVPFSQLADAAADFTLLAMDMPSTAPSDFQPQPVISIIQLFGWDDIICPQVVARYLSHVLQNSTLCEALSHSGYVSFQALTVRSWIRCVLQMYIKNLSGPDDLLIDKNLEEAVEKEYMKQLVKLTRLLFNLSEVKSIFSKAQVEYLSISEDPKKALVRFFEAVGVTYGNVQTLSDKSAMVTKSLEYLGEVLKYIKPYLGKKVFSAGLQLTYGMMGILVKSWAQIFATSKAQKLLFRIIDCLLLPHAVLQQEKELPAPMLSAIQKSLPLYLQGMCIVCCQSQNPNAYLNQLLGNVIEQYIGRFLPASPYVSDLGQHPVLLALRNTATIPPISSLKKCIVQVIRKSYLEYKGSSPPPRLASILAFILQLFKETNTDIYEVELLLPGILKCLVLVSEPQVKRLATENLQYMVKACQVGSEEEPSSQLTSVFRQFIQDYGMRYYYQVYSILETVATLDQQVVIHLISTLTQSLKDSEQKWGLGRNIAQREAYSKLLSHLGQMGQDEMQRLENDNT
# Sequence of UniProt Q14807 (Q14807 whole entry, looked up): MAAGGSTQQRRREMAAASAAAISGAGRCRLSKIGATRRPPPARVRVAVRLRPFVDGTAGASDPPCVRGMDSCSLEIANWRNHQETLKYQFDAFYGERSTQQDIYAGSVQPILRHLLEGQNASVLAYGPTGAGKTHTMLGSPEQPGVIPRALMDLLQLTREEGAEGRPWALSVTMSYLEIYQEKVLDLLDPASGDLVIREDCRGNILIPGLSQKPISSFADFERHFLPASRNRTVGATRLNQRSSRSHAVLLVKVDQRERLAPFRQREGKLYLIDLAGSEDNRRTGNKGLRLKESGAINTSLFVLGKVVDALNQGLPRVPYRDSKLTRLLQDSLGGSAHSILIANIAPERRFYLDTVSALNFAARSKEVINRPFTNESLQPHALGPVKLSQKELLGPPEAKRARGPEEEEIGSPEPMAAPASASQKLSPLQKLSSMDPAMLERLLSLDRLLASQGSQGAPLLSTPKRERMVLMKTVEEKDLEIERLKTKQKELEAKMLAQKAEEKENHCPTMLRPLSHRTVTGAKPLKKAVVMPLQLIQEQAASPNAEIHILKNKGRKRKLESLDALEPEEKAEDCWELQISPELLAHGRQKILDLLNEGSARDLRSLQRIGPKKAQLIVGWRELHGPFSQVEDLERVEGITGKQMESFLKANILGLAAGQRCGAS
# Sequence of UniProt Q00013 (Q00013 whole entry, looked up): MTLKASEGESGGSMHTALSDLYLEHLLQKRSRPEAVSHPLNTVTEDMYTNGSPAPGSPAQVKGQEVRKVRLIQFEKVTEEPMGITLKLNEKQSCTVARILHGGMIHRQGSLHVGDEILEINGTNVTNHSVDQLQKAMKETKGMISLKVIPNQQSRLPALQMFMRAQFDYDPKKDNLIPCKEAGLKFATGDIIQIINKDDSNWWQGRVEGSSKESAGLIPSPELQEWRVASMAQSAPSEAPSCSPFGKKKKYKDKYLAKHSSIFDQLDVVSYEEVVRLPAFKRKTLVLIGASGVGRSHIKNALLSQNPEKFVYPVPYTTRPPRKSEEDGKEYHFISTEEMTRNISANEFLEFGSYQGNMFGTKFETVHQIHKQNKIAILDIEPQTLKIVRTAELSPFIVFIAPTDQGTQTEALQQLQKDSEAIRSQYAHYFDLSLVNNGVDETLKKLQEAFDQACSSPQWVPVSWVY
# Sequence of UniProt Q99797 (Q99797 whole entry, looked up): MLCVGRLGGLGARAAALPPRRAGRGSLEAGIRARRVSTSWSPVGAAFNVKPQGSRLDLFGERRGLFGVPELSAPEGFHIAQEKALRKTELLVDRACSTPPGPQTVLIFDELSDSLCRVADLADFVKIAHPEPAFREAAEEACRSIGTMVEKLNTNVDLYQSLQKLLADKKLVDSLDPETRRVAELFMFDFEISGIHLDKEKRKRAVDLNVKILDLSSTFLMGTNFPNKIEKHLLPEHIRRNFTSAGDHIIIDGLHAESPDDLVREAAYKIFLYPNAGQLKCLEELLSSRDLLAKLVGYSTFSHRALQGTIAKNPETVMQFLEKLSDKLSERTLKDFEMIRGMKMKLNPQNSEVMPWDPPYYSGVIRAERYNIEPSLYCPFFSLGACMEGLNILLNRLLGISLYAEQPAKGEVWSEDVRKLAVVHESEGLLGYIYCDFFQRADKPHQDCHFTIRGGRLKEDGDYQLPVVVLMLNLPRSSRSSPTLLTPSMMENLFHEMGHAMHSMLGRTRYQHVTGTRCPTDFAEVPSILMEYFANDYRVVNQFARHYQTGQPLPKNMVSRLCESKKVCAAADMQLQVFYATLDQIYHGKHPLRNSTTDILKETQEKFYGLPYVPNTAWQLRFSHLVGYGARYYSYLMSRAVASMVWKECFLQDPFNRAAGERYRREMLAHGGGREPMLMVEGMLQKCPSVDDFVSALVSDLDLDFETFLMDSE
# Sequence of UniProt Q9H6V9 (Q9H6V9 whole entry, looked up): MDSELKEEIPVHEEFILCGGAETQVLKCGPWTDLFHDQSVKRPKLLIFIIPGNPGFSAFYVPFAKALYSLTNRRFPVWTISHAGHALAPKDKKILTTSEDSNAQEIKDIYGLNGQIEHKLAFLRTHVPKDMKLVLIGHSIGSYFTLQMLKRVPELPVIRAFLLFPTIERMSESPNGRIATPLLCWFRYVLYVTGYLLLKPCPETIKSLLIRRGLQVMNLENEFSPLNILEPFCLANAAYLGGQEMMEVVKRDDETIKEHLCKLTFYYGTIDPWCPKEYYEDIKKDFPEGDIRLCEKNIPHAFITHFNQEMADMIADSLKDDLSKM
# Sequence of UniProt Q5SRI9 (Q5SRI9 whole entry, looked up): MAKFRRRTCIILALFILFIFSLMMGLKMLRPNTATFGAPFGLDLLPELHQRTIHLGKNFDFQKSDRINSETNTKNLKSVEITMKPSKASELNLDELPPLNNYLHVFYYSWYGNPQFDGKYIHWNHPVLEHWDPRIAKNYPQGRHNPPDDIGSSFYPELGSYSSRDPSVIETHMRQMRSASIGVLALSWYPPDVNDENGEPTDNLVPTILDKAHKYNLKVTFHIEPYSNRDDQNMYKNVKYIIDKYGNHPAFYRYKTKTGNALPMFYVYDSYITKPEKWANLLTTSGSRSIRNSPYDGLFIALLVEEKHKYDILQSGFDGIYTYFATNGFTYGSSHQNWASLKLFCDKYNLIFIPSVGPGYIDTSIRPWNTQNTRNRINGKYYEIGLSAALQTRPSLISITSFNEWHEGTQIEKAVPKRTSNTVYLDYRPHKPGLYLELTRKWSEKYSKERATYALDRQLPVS
# Sequence of UniProt Q8NHP6 (Q8NHP6 whole entry, looked up): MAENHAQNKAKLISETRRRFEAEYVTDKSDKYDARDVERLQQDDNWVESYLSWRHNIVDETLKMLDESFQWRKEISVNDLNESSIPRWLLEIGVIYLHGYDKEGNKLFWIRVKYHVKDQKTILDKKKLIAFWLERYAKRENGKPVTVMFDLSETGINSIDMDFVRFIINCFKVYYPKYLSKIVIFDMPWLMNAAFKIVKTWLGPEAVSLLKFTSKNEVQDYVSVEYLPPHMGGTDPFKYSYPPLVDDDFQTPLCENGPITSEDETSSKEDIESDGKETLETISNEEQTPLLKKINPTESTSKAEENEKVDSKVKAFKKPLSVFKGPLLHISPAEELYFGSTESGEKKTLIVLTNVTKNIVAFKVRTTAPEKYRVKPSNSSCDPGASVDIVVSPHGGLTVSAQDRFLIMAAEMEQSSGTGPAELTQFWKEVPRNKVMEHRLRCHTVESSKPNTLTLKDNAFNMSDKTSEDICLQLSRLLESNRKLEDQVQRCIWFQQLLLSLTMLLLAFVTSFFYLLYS
# Sequence of UniProt Q9HD34 (Q9HD34 whole entry, looked up): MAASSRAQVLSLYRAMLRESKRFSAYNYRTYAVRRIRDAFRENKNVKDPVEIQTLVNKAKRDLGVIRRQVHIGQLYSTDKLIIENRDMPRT
Target,log2 fold change (lapatinib),log2 fold change (pictilisib),log2 fold change (crizotinib),log2 fold change [1],log2 fold change (duvelisib),log2 fold change (gandotinib),log2 fold change (tozasertib),log2 fold change (doramapimod),log2 fold change (bafetinib),log2 fold change [2]
MMS22L (UniProt Q6ZRQ5),-0.101,-0.034,0.113,0.065,-0.106,-0.169,0.087,-0.018,-0.152,-0.029
MCU (UniProt Q8NE86),-0.145,-0.041,-0.125,-0.03,0.037,-0.311 (active),-0.02,0.085,-0.108,0.032
KPNA2 (UniProt P52292),-0.016,0.024,-0.063,-0.001,0.011,-0.066,0.017,0.003,-0.028,0.05
MED10 (UniProt Q9BTT4),0.107,0.232,0.016,-0.024,0.016,0.04,-0.057,0.014,0.187,0.055
LYRM4 (UniProt Q9HD34),-0.036,-0.026,-0.034,0.413 (active),0.031,-0.095,-0.021,-0.047,0.008,-0.007
KIF22 (UniProt Q14807),-0.149,-0.07,-0.29,-0.201,-0.02,0.238,-0.043,-0.009,-0.068,0.33
METTL2A (UniProt Q96IZ6),-0.001,-0.049,-0.026,0.056,0.052,-0.065,0.029,0.035,-0.017,-0.065
MARK2 (UniProt E9PC69),0.003,0.052,-0.14,0.131,-0.068,-0.166,-0.233,0.075,-0.071,0.025
MANEA (UniProt Q5SRI9),-0.01,0.008,-0.023,-0.464 (active),0.036,0.365 (active),0.035,0.034,0.007,0.278
MAPKAPK2 (UniProt P49137),-0.04,-0.05,-0.014,0.046,0.033,-0.03,0.004,0.092,-0.037,0.018
MPP1 (UniProt Q00013),0.006,0.016,0.001,-0.006,0.012,-0.008,0.017,0.006,-0.015,0.001
MRPL27 (UniProt Q9P0M9),0.02,0.017,-0.046,0.658 (active),0.02,-0.249,0.029,0.011,0.012,-0.076
MITD1 (UniProt Q8WV92),0.003,-0.032,0.046,0.086,0.055,0.025,-0.015,-0.049,-0.118,-0.085
MGST3 (UniProt O14880),0.01,-0.017,0.004,0.23,-0.02,-0.078,-0.035,-0.025,-0.048,-0.087
LAS1L (UniProt Q9Y4W2),-0.004,-0.033,-0.05,-0.051,-0.003,0.017,0.043,0.011,-0.004,0.233 (active)
LDAH isoform 2 (UniProt Q9H6V9),0.014,0.006,-0.062,-0.016,0.008,-0.036,0.06,0.021,-0.01,0.143
LIMK2 isoform 3 (UniProt P53671),0.029,0.112,-0.138,0.626 (active),-0.035,-0.144,0.01,0.109,-0.108,-0.037
MAN2B2 (UniProt Q9Y2E5),0.01,0.021,0,0.595 (active),-0.018,-0.38,0.003,-0.028,-0.12,-0.546 (active)
MAP2K1 (UniProt Q02750),-0.065,-0.009,0.001,0.204,-0.021,-0.042,0.152,-0.002,-0.027,-0.047
MAD2L2 (UniProt Q9UI95),-0.003,0.058,-0.142,-0.008,-0.001,-0.127,0.042,0.022,-0.11,0.073
LRWD1 (UniProt Q9UFC0),-0.026,-0.049,-0.199,-0.011,0,-0.102,-0.007,0.029,-0.082,0.019
LAGE3 (UniProt Q14657),0.002,-0.032,-0.014,0.04,-0.12,-0.013,0.043,0.009,0.084,0.013
MIPEP (UniProt Q99797),-0.013,-0.031,0.041,-0.004,-0.022,-0.049,0.072,-0.059,0.016,0.04
MCCC1 (UniProt Q96RQ3),-0.022,-0.038,-0.004,0.106,0.017,-0.14,-0.019,0.003,-0.048,-0.093
MACROD1 (UniProt Q9BQ69),0.011,-0.013,-0.066,0.084,0.04,-0.017,-0.03,-0.012,-0.102,0.052
LARS2 (UniProt Q15031),-0.012,-0.073,-0.047,0.014,-0.039,-0.2,0.054,0.012,-0.067,0.044
KLC1 isoform 6 (UniProt Q07866),-0.011,-0.001,0,-0.009,-0.031,-0.073,-0.004,0.026,-0.008,0.005
MAP2K4 isoform 2 (UniProt P45985),-0.036,-0.077,-0.086,0.619 (active),-0.012,-0.031,-0.087,-0.032,-0.05,-0.059
MIF (UniProt P14174),0.04,0.06,-0.022,-0.258 (active),0.022,0.11,-0.057,0.008,0.383,0.024
MOSPD2 (UniProt Q8NHP6),0.01,-0.036,-0.041,-0.076,-0.02,0.003,0.021,0.022,-0.009,0.1
